From PubChem BioAssay (NCI) come the findings set out here.

Among the test systems are NCI-H23 lung; NCI-H226 lung; NCI-H322M lung; HOP-62 NSCLC; NCI-H460 lung; NCI-H522 lung; A549/ATCC NSCLC; 786-0 renal; DU-145 prostate; K-562 leukemia; MALME-3M melanoma; MDA-MB-231 breast; RXF 393 renal; SF-268 CNS; SF-295 CNS; SF-539 CNS; UACC-257 melanoma; M14 melanoma; COLO 205 colon.
Common to all, as to test: NCI-60 one-dose screen, 48 h (100 = growth as untreated, 0 = no growth, -100 = all killed)
Conditions in all cases: 10 µM unless noted

This is part of a sample that, as a whole, favours compounds with a hit. Of some 83,000 tested, about 20% had one in any assay.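 Percent growth is the endpoint: 0 to 100 indicates growth inhibition (40 means 60% inhibition), 0 means no net growth, and negative values indicate cell death.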 Unmarked numbers belong to inactive results. Activity calls are given as the source filed them. The calls were made as follows: active = growth percent below 10; inactive = the rest.

For the molecule `C/C(=N\NC(=O)CSc1nc2ccccc2c(=O)n1CCc1ccc(S(N)(=O)=O)cc1)c1ccc(Br)cc1`, the growth with NCI-H23 lung is 60.4%; in the assay with NCI-H226 lung, 95.2%; with NCI-H322M lung, 97.2%; in the assay on HOP-62 NSCLC, 77.4%; with NCI-H460 lung it was 30.8%; in the assay on NCI-H522 lung, 62.5%. Also, the growth in the assay on A549/ATCC NSCLC is 47.3%; with 786-0 renal it was 49.8%; with DU-145 prostate, 99%; with K-562 leukemia, 54.3%; in the assay on MALME-3M melanoma, 54.4%; with MDA-MB-231 breast, 36.9%. The growth in the assay on RXF 393 renal is 99.1%; in the assay with SF-268 CNS, 99.4%; in the assay on SF-295 CNS it was 89.9%; in the assay on SF-539 CNS it was 83.1%; with UACC-257 melanoma it was 83.3%; with M14 melanoma, 70.3%.
`CCN(CC)CC(=O)Nc1c(C)ccc(N)c1C`: the growth with NCI-H23 lung is 101%; in the assay on NCI-H226 lung, 98.4%; with NCI-H322M lung, 90.2%; in the assay on HOP-62 NSCLC it was 94.2%; with NCI-H460 lung it was 108%; with NCI-H522 lung, 74.4%. The growth was 100% with A549/ATCC NSCLC; 93.4% in the assay with 786-0 renal; 107% with DU-145 prostate; 128% with K-562 leukemia; 90.5% in the assay on MALME-3M melanoma; 107% in the assay on MDA-MB-231 breast. Moreover, the growth was 116% with RXF 393 renal; 102% in the assay with SF-268 CNS; 97% in the assay with SF-295 CNS; 99.6% in the assay on SF-539 CNS; 105% in the assay with UACC-257 melanoma; 101% in the assay with M14 melanoma.
As for `CCN(CC)c1ccc(/C=C2/NC(=O)NC2=O)cc1`, the growth is 44.6% in the assay on NCI-H23 lung; 81.5% with NCI-H226 lung; 79.1% with NCI-H322M lung; 53.4% with HOP-62 NSCLC; 20.6% in the assay with NCI-H460 lung; 14.5% in the assay on NCI-H522 lung. Besides, the growth in the assay with A549/ATCC NSCLC is 59.1%; in the assay with 786-0 renal it was 48%; in the assay with DU-145 prostate, 64.3%; in the assay with MALME-3M melanoma it was 42%; in the assay with MDA-MB-231 breast, 57.5%; in the assay on RXF 393 renal it was 50.3%. Moreover, the growth with SF-268 CNS was 57%; with SF-295 CNS, 23.6%; in the assay on SF-539 CNS, 6.57% (active); in the assay with UACC-257 melanoma, 72.9%; in the assay on M14 melanoma, 8.99% (active).
Consider `O=C1SCN(Cc2ccccc2)CN1Cc1ccccc1`, for which the growth with NCI-H23 lung was 91.2%; in the assay on NCI-H226 lung, 96.2%; with NCI-H322M lung, 95.3%; in the assay with HOP-62 NSCLC it was 102%; with NCI-H460 lung, 107%; in the assay with NCI-H522 lung, 26.3%. Further, the growth with A549/ATCC NSCLC is 99.1%; in the assay with 786-0 renal, 114%; in the assay on DU-145 prostate it was 95.4%; in the assay with K-562 leukemia, 46.3%; with MALME-3M melanoma, 101%; in the assay on MDA-MB-231 breast it was 86.9%. Besides, the growth is 108% with RXF 393 renal; 96.2% with SF-268 CNS; 110% in the assay with SF-295 CNS; 104% in the assay with SF-539 CNS; 70.9% in the assay with UACC-257 melanoma; 99.1% with M14 melanoma.
On to `COc1cc(/C=C/c2cc(/C=C/c3ccc(O)c(OC)c3)n(C(=O)Nc3ccc(F)c(Cl)c3)n2)ccc1O`, for which the growth in the assay on NCI-H23 lung is -12.9% (active); in the assay with NCI-H226 lung, -4.32% (active); with NCI-H322M lung, 12.6%; with HOP-62 NSCLC it was -7.78% (active); in the assay with NCI-H460 lung, 4.43% (active); in the assay on NCI-H522 lung, 10.9%. Besides, the growth in the assay with A549/ATCC NSCLC is 5.9% (active); in the assay with 786-0 renal, -32.9% (active); with DU-145 prostate, -11.8% (active); in the assay with K-562 leukemia it was -3.9% (active); in the assay on MALME-3M melanoma it was -16.8% (active); in the assay with MDA-MB-231 breast, 12.2%. The growth is -57.6% (active) in the assay with RXF 393 renal; 6.57% (active) in the assay on SF-268 CNS; -55.3% (active) in the assay with SF-295 CNS; -16.6% (active) with SF-539 CNS; -15.9% (active) in the assay on UACC-257 melanoma; -21.9% (active) in the assay on M14 melanoma.
Turning to `CCOCCNc1ccc(S(=O)(=O)c2ccc(N)cc2)cc1N`, the growth is 92.5% with NCI-H23 lung; 94.6% in the assay with NCI-H226 lung; 101% in the assay on NCI-H322M lung; 110% in the assay on HOP-62 NSCLC; 109% with NCI-H460 lung; 96% in the assay on NCI-H522 lung. Besides, the growth in the assay with A549/ATCC NSCLC is 91.5%; in the assay with 786-0 renal it was 108%; in the assay on DU-145 prostate, 119%; in the assay on K-562 leukemia, 107%; in the assay on MALME-3M melanoma, 109%; in the assay on MDA-MB-231 breast, 118%. Moreover, the growth in the assay on RXF 393 renal was 130%; in the assay on SF-268 CNS, 97.1%; in the assay with SF-295 CNS, 96.2%; in the assay on SF-539 CNS, 109%; in the assay on UACC-257 melanoma, 92.8%; in the assay with M14 melanoma, 112%.
Consider `COc1ccc(Cl)cc1Nc1nc(C(F)(F)F)ccc1C(=O)NN`, for which the growth was 39.9% in the assay on NCI-H23 lung; 24.1% in the assay with NCI-H226 lung; -30.8% (active) with HOP-62 NSCLC; 70.3% with NCI-H460 lung; 12.9% in the assay with NCI-H522 lung; 47.6% with A549/ATCC NSCLC. Further, the growth with 786-0 renal was 2.09% (active); in the assay on COLO 205 colon, 12.5%; in the assay on DU-145 prostate, 40%; with K-562 leukemia it was 55.7%; with MALME-3M melanoma it was 8.85% (active); with MDA-MB-231 breast it was 5.57% (active). The growth was -3.01% (active) in the assay on RXF 393 renal; 26.4% in the assay with SF-268 CNS; 16.7% in the assay with SF-295 CNS; 31.2% in the assay with SF-539 CNS; 28.3% with UACC-257 melanoma; 38% with M14 melanoma.
With `COC(=O)CSc1ccc(Cl)cc1`, the growth was 102% with NCI-H23 lung; 123% in the assay on NCI-H226 lung; 107% in the assay with HOP-62 NSCLC; 109% in the assay with NCI-H460 lung; 92.2% in the assay on NCI-H522 lung; 98% in the assay on A549/ATCC NSCLC. The growth is 95.3% in the assay on 786-0 renal; 108% in the assay on COLO 205 colon; 111% with DU-145 prostate; 89.6% in the assay with K-562 leukemia; 95.5% with MALME-3M melanoma; 116% in the assay with MDA-MB-231 breast. Besides, the growth was 136% with RXF 393 renal; 119% in the assay with SF-268 CNS; 107% in the assay with SF-295 CNS; 97.3% in the assay with SF-539 CNS; 104% with UACC-257 melanoma; 103% with M14 melanoma.
As to `CC(=O)O[C@@H]1CC2C(C)(C)CCCC2(C)C2=C1C(=O)C(C(C)C)=CC2=O` (stereo partly specified), the growth is 8.94% (active) with NCI-H23 lung; -78% (active) in the assay with NCI-H226 lung; -25.6% (active) in the assay on HOP-62 NSCLC; -8.52% (active) in the assay on NCI-H460 lung; -27.1% (active) in the assay on NCI-H522 lung; -35% (active) in the assay on A549/ATCC NSCLC. Also, the growth with 786-0 renal was 16%; in the assay with COLO 205 colon, -50.8% (active); in the assay with DU-145 prostate, -19.2% (active); in the assay with K-562 leukemia it was 6.8% (active); in the assay with MALME-3M melanoma it was -12.8% (active); with MDA-MB-231 breast it was -15% (active). Moreover, the growth is -57.8% (active) with RXF 393 renal; 27.1% in the assay on SF-268 CNS; -34.1% (active) in the assay with SF-295 CNS; -39.3% (active) in the assay on SF-539 CNS; -52% (active) in the assay with UACC-257 melanoma; -60.9% (active) with M14 melanoma.
